Source: PubChem BioAssay (NCATS)
Values joined by “and” are separate entries in the source; they are usually repeats but may differ in a detail not shown here. Identical values can stand only once. Results filed as inconclusive are left out. Active and inactive are the calls of the source. Unless noted, calls follow the shape of the dose curve; as a rule, active = well fitted activation curve with a large enough effect; inconclusive = small, poorly fitted or top-dose-only effect; inactive = flat fitted curve, though single readings scatter.

target: Tumor necrosis factor (Homo sapiens) (UniProt P01375); experiment: qHTS assay to identify small molecules that stimulate Tumor Necrosis Factor-alpha (TNF-alpha) secretion (AID 651757; active = well fitted curve in the direction sought with a large enough effect in the signal ratio; the % refers to the signal ratio; also: 0% is about no effect); settings: Human cells, HTRF 665/615 ratio; series mostly up to 92.2 µM; activation (TNF-alpha secretion): at the top concentration
Sequence (P01375 whole entry, looked up): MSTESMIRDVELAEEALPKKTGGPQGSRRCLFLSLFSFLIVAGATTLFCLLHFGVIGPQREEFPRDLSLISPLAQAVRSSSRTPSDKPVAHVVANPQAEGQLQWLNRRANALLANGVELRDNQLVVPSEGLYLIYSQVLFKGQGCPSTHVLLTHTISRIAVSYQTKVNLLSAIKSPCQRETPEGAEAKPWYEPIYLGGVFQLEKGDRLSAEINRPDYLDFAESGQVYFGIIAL
How it was run: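 Secreted TNF-alpha from compound-treated THP-1 cells (17 hrs, 37 C) was quantified with a homogeneous time-resolved fluorescence antibody assay.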

SMILES | activation (TNF-alpha secretion)
CCCCCCc1ccc(-c2ccc(C#N)cc2)cc1 | 0.662% (inactive)
Nc1cnn([C@@H]2O[C@H](CO)[C@@H](O)[C@H]2O)c(=O)n1 | 1.01% (inactive)
Oc1c(Cl)cc(Cl)c(Cl)c1Cl | 1.74% (inactive)
CC(C)OCC1CO1 (stereo not given) | 0.286% (inactive)
C/C(Cl)=C/CCl | 0.48% (inactive)
CCCCNCC | 0.398% (inactive)
O=c1[nH]ncc2ccccc12 | 0.105% (inactive)
O=[N+]([O-])c1cccc(I)c1 | -0.217% (inactive)
c1ccc2c(c1)ccc1ccccc12 | -0.233% (inactive)
OCC(CO)(CBr)CBr | 0.0133% (inactive)
c1ccncc1 | 0.0166% (inactive)
C/C=C/C=C/C=O | 1.32% (inactive)
CCCCCCN | -0.35% (inactive)
COc1ccc(C)cc1N | -0.123% (inactive)
C=CC1CO1 (stereo not given) | 0.424% (inactive)
COc1ccc(C(=O)Nc2ccccc2)cc1[N+](=O)[O-] | 0.146% (inactive)

test system: not listed separately; experiment: qHTS assay to identify small molecules that stimulate interleukin-8 (IL-8) secretion (AID 651758; active = well fitted activation curve with a large enough effect in the signal ratio; the % refers to the signal ratio; also: potency is read from the fitted curve at half-maximal effect; as to activation: 0% is about no effect); settings: HTRF ratio (665/615); series mostly up to 92.2 µM; activation: at the top concentration
How it was run: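 THP-1, 2000 cells/well; cpd 16 h, 37 C; add cryptate + XL665 anti-IL-8 Abs; RT 1-3 h; TR-FRET read.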

SMILES | activation | Potency
CCCCCCc1ccc(-c2ccc(C#N)cc2)cc1 | 11.5% (inactive) | –
Nc1cnn([C@@H]2O[C@H](CO)[C@@H](O)[C@H]2O)c(=O)n1 | – | 75 µM (active)
CCCCCCCCOc1ccc(C(=O)O)cc1 | – | 66.8 µM (active)
CCCCNCC | 14.7% (inactive) | –
c1ccc(COCc2ccccc2)cc1 | -0.695% (inactive) | –
OCC(CO)(CBr)CBr | -5.21% (inactive) | –
Oc1ccc2c(c1)OCO2 | 23.7% (inactive) | –
O=C(OCc1ccccc1)c1ccccc1O | 20.2% (inactive) | –
c1c[nH]cn1 | 19.4% (inactive) | –
c1ccc(SCCSc2ccccc2)cc1 | -11.5% (inactive) | –
CCCCOC(=O)COc1ccc(Cl)cc1Cl | -13.6% (inactive) | –
CC(=O)OC(C(=O)c1ccccc1)c1ccccc1 (stereo not given) | -21.5% (inactive) | –
CC(=O)Nc1cccc(C)c1 | 14.4% (inactive) | –
CCC(Cl)CC(Cl)C(Cl)C(Cl)C(Cl)C(C)Cl (stereo not given) | -0.79% (inactive) | –
CCOC(=O)C1OC1c1ccccc1 (stereo not given) | – | 59.6 µM (active)

test system: not listed separately; experiment: qHTS assay for environmental chemicals that activate the Aryl hydrocarbon Receptor (AhR) signaling pathway (AID 651777); settings: 1A2-DRE human hepatoma cells, luciferase, 24 h; activation: stronger effect = higher value; also: nearly all actives have a fitted effect of over 15% in size; also: potency is read from the fitted curve at half-maximal effect; as to activation: % of control where 0% means no effect
How it was run: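 Reporter gene assay: hepatoma cells with DRE/CYP1A2-luciferase, 24 hr compound incubation at 37 C, 5% CO2, luminescence after One-Glo (30 min, RT).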

SMILES | activation | Potency
CCCCCCCCOc1ccc(C(=O)O)cc1 | 8.38% (inactive) | –
Oc1c(Cl)cc(Cl)c(Cl)c1Cl | -0.427% (inactive) | –
CC(C)OCC1CO1 (stereo not given) | 0.457% (inactive) | –
C/C(Cl)=C/CCl | 0.708% (inactive) | –
CCCCNCC | -0.56% (inactive) | –
O=c1[nH]ncc2ccccc12 | 0.167% (inactive) | –
c1ccc(COCc2ccccc2)cc1 | -0.601% (inactive) | –
O=[N+]([O-])c1cccc(I)c1 | 0.159% (inactive) | –
Nc1ccc2c(c1)C(=O)c1ccccc1C2=O | – | 14.1 µM (active) and 44.7 µM (active)
c1ccc2c(c1)ccc1ccccc12 | 0.646% (inactive) and 0.0503% (inactive) | –
Cc1ccc(C(=O)O)cc1[N+](=O)[O-] | -0.0314% (inactive) | –
COc1ccc([N+](=O)[O-])cc1N | 1.04% (inactive) and 4.76% (inactive) | –
OCC(CO)(CBr)CBr | 0.992% (inactive) and 2.31% (inactive) | –
Nc1cc(C(=O)O)c(O)c(S(=O)(=O)O)c1 | -2.49% (inactive) | –
Oc1ccc2c(c1)OCO2 | -0.0594% (inactive) | –
c1ccncc1 | -1.01% (inactive) | –
CC(=O)OC1CC(C)OC(C)O1 (stereo not given) | -3.53% (inactive) and 1.99% (inactive) | –

SMILES | activation | Potency
O=C(OCc1ccccc1)c1ccccc1O | -0.76% (inactive) and -0.296% (inactive) | –
C/C=C/C=C/C=O | 0.0819% (inactive) | –
CCN(CC)c1ccc2c(C)cc(=O)oc2c1 | 6.67% (inactive) | –
c1c[nH]cn1 | -1.48% (inactive) | –
c1ccc(SCCSc2ccccc2)cc1 | 14.7% (inactive) | –
O=C(O)/C=C/c1ccc(/C=C/C(=O)O)cc1 | 0.407% (inactive) | –
CC(=O)OC(C(=O)c1ccccc1)c1ccccc1 (stereo not given) | -0.426% (inactive) | –
CCCCCCN | -0.159% (inactive) | –
CC(=O)Nc1cccc(C)c1 | 0.306% (inactive) | –
CCC(Cl)CC(Cl)C(Cl)C(Cl)C(Cl)C(C)Cl (stereo not given) | -0.274% (inactive) | –
COc1ccc(C)cc1N | 3.33% (inactive) | –
CCc1ccc(C(c2ccc(CC)cc2)C(Cl)Cl)cc1 | -0.69% (inactive) | –
C[C@@H]1CC2(OC(O)[C@]3(C)O[C@H]23)O[C@H]2C[C@@]3(C)[C@@H]4CC[C@H]5C(C)(C)C(O[C@@H]6OC[C@@H](O)[C@H](O)[C@H]6O)CC[C@@]56C[C@@]46CC[C@]3(C)[C@@H]12 (stereo not given in full) | 0.629% (inactive) | –
O=[N+]([O-])c1ccccc1Nc1ccccc1 | 1.93% (inactive) | –
C=CC1CO1 (stereo not given) | -0.433% (inactive) | –
COc1cc(-c2ccc(N=C=O)c(OC)c2)ccc1N=C=O | 0.786% (inactive) and 6.25% (inactive) | –
CCOC(=O)C1OC1c1ccccc1 (stereo not given) | -0.0092% (inactive) | –
